The nature of test [1]: qHTS assay to identify small molecule agonists of the sonic hedgehog signaling (Shh) pathway (AID 1259368; calls by dose curve;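 further: NIH/3T3-derived 3T3Gli1-Luc cells carrying a stable Gli1-driven firefly luciferase reporter; series mostly up to about 92 µM; nearly all actives have a fitted effect of over 15% in size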). The method in brief:
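A Gli1 transcriptional response element controlled firefly luciferase in 3T3Gli1-Luc cells. Compounds and a positive control were added 4 hr after plating, and cells were incubated a further 24 hr at 37 C before luminescence detection.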
(Quantitative high-throughput screening tests each substance at several concentrations.)

Test [2] can be described thus: qHTS assay to identify small molecule antagonists of the sonic hedgehog signaling (Shh) pathway (AID 1259369; calls by dose curve; further: nearly all actives have a fitted effect of over 45% in size). A digest of the protocol:
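For antagonist detection, the reporter line received test compounds together with conditioned medium, incubated 24hr at 37 C, 5% CO2, then luminescence was recorded following 30min room-temperature luciferase reagent incubation.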

The target in test [3] is Estrogen receptor beta (Homo sapiens) (UniProt Q92731). The experiment in a line: qHTS assay to identify small molecule agonists of the estrogen receptor beta (ER-beta) signaling pathway (AID 1259377; active means well fitted activation curve with a large enough effect in the signal ratio in the repeat runs, not every such curve was filed as active; the % refers to the signal ratio). A digest of the protocol: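 Read-out: beta-lactamase FRET fluorescence. Cell line: ER-beta-UAS-bla HEK293T in 2% charcoal-stripped FBS. Exposure: 16 hr at 37C. Substrate step: 2 h at room temperature.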
Estrogen receptor beta (Homo sapiens), sequence (Q92731 whole entry, looked up): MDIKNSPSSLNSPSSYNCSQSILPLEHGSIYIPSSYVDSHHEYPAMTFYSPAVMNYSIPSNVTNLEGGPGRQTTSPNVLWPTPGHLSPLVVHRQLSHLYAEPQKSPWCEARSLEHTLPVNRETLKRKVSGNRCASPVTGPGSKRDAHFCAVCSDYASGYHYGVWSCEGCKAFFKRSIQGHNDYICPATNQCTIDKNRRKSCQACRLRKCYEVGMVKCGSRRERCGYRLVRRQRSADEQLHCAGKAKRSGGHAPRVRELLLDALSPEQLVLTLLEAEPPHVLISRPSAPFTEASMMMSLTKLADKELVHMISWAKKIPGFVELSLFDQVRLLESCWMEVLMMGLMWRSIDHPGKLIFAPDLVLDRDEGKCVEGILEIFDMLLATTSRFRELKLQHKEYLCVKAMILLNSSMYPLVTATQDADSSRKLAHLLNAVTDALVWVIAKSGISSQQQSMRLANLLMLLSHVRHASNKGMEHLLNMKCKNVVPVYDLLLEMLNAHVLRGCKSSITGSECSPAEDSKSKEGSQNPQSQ

Test [4] has the same target. The experiment in a line: qHTS assay to identify small molecule antagonists of the estrogen receptor beta (ER-beta) signaling pathway (AID 1259378; active means well fitted inhibition curve with a large enough effect in the signal ratio in the repeat runs, not every such curve was filed as active; the % refers to the signal ratio). A digest of the protocol:
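ER-beta-UAS-bla HEK293T cells in 2% charcoal-stripped FBS medium treated with compound plus 1nM final 17-beta-estradiol for 16 hr at 37C. Beta-lactamase reporter read by FRET substrate fluorescence after 2 hours at room temperature.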

Test [5] in a line: qHTS assay to identify small molecule agonists of the androgen receptor (AR) signaling pathway in the presence of an antagonist - cell viability counter screen (AID 1259379).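 Further: MDA-kb2 human breast cancer cells carrying an MMTV luciferase reporter; series mostly up to about 92 µM; nearly all actives have a fitted effect of over 25% in size.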 A digest of the protocol: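 Seed MDA-kb2 at 3,000 cells/well; incubate 5 hr, 37C, 0% CO2. Add nilutamide to 3.0uM final, then pin compounds at 15 concentrations. Incubate 16 hr. Add CellTiter-Fluor at 15 hr, read fluorescence after 1 hr.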

The nature of test [6]: qHTS assay to identify small molecule agonists of the estrogen receptor beta (ER-beta) signaling pathway - cell viability counter screen (AID 1259380). Further: nearly all actives have a fitted effect of over 30% in size. Further: potency means the concentration at half of the fitted maximal effect. The method in brief: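 CellTiter-Glo read, 30 min RT, same wells as bla assay; cells ER-beta-UAS-bla HEK293T; 16 hr compound, 37C; medium 2% charcoal-stripped FBS.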
A short description of test [7]: qHTS assay to identify small molecule antagonists of the estrogen receptor beta (ER-beta) signaling pathway - cell viability counter screen (AID 1259382). Further: series mostly up to about 92 µM; nearly all actives have a fitted effect of over 55% in size. The method in brief: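 In this multiplexed counter screen, cells were seeded at 2,000 per well in medium with 2% charcoal-stripped FBS and incubated 6 hr before compound and 1nM final E2 were added. Sixteen hours later, ATP-based luminescence reported viability.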

The nature of test [8]: qHTS assay to identify small molecule agonists or antagonists of the thyroid stimulating hormone receptor (TSHR) signaling pathway - wild type cell line counter screen (AID 1259384; calls by dose curve). A digest of the protocol:
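Wild-type Hek293 cells, 800/well, 18 h at 37C, then compound with Ro20-1724 for 30 min RT. cAMP by HTRF (cAMP-d2/anti-cAMP cryptate), 1 h RT, fluorescence read. 15 concentrations, triplicates.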

Test [9] concerns the target Thyrotropin receptor (Homo sapiens) (UniProt P16473). The experiment in a line: qHTS assay to identify small molecule antagonists of the thyroid stimulating hormone receptor (TSHR) signaling pathway (AID 1259385; calls by dose curve; further: nearly all actives have a fitted effect of over 20% in size). The method in brief: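 TSHR-HEK293 cells (800/well) plated 18 h, then compounds with Ro20-1724 and TSH at 1.5 ng/mL final, 30 min at room temperature. cAMP quantified by HTRF (cAMP-d2/anti-cAMP-cryptate, 1 h); 15 concentrations in triplicate.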

The nature of test [10]: qHTS assay to identify small molecule agonists of the estrogen receptor alpha (ER-alpha) signaling pathway in the presence of an antagonist - cell viability counter screen (AID 1259386).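 Further: series mostly up to about 92 µM; cells exposed to compounds for 22 h at 37 °C before the viability read; nearly all actives have a fitted effect of over 30% in size.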 The method in brief:
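Viability counter screen using VM7Luc4E2 (full-length ER-alpha, four ERE-luciferase). The cells were treated with compounds alongside ICI-182,780 10.0nM for 22hr, and live-cell protease fluorescence was quantified with CellTiter-Fluor.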

Test [11] addresses Progesterone receptor (Homo sapiens) (UniProt P06401). The experiment in a line: qHTS assay to identify small molecule agonists of the progesterone receptor (PR) signaling pathway (AID 1346784; calls by dose curve; further: nearly all actives have a fitted effect of over 30% in size; further: potency means the concentration at half of the fitted maximal effect). The method in brief: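 Compounds were tested for PR agonism in HEK 293T cells bearing a beta-lactamase gene under UAS control. Treatment lasted 16 hr at 37C; signal came from fluorescence of a FRET substrate.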

The nature of test [12]: qHTS assay to identify small molecule antagonists of the progesterone receptor (PR) signaling pathway - cell viability counter screen (AID 1346798). Further: series mostly up to about 92 µM; nearly all actives have a fitted effect of over 50% in size. The method in brief: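 Following a 4 hr attachment, PR-UAS-bla HEK293T cells in charcoal-stripped FBS medium were exposed to compounds with R5020 for 16 hr; CellTiter-Glo was added and luminescence read after 30 min at room temperature.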

Test [13] is described as follows: qHTS assay to identify small molecule agonists of the progesterone receptor (PR) signaling pathway - cell viability counter screen (AID 1346799; calls by dose curve; further: nearly all actives have a fitted effect of over 45% in size). A digest of the protocol:
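Here, 3,000 PR-UAS-bla HEK293T cells per well were treated with compounds for 16 hr after a 6 hr preincubation at 37C and 5% CO2; cell viability is the CellTiter-Glo luminescence signal.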

Test [14] is described as follows: qHTS assay to identify small molecule antagonists of the TGF-beta/Smad signaling pathway - cell viability counter screen (AID 1346824). Further: nearly all actives have a fitted effect of over 50% in size. The method in brief: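 SBE-bla HEK 293T cells, incubated overnight, then compound plus 0.25 ng/mL TGF-beta1 (stock added) for 5 hr at 37 C. Viability was read in the same wells by CellTiter-Glo luminescence after 30 min at room temperature.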

Test [15] can be described thus: qHTS assay to identify small molecule agonists of the TGF-beta/Smad signaling pathway - cell viability counter screen (AID 1346829). Further: top concentration of the series differs between compounds; nearly all actives have a fitted effect of over 45% in size. The method in brief: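 Here the cytotoxicity of library compounds is measured in SBE-bla HEK 293T cells treated for 5 hr, using CellTiter-Glo added to wells already read for the beta-lactamase reporter.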
Test [16] in a line: qHTS assay to identify small molecule agonists of the TGF-beta/Smad signaling pathway (AID 1346859; active means well fitted activation curve with a large enough effect in the signal ratio in the repeat runs, not every such curve was filed as active; the % refers to the signal ratio; further: series mostly up to about 77 µM). A digest of the protocol: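 Each well held 4,000 SBE-bla HEK 293T cells incubated overnight before compound addition; 5 hr later the cleavable FRET substrate went on for 2 hr at room temperature, and fluorescence was read at two emissions.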
The target of test [17] is Androgen receptor (Homo sapiens) (UniProt P10275). The experiment in a line: qHTS assay to identify small molecule agonists of the androgen receptor (AR) signaling pathway in the presence of an antagonist (AID 1259381; calls by dose curve; further: nearly all actives have a fitted effect of over 15% in size; further: potency means the concentration at half of the fitted maximal effect). The method in brief:
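Test compounds at 15 concentrations were incubated for 16hr with MDA-kb2 reporter cells in presence of 3.0uM nilutamide (final). Signal: ONE-Glo luciferase luminescence.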

Test [18] deals with Estrogen receptor (Homo sapiens) (UniProt P03372). Briefly: qHTS assay to identify small molecule agonists of the estrogen receptor alpha (ER-alpha) signaling pathway in the presence of an antagonist (AID 1259383; calls by dose curve; further: nearly all actives have a fitted effect of over 15% in size; further: potency means the concentration at half of the fitted maximal effect; on activation: top concentration of the series differs between compounds). The method in brief:
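Stably transfected VM7Luc4E2 reporter cells, kept 5 days in charcoal-stripped serum, received ICI-182,780 at 10.0nM final before compound addition. Following 22hr incubation at 37C and 5% CO2, luciferase signal was read by luminescence.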

Test [19] deals with Progesterone receptor (Homo sapiens) (UniProt P06401). The experiment in a line: qHTS assay to identify small molecule antagonists of the progesterone receptor (PR) signaling pathway (AID 1346795; active means well fitted inhibition curve with a large enough effect in the signal ratio in the repeat runs, not every such curve was filed as active; the % refers to the signal ratio). The method in brief: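 In HEK293T cells bearing the PR-UAS-bla reporter, compound effects on promegestone-driven (1 nM) beta-lactamase expression are assessed after 16 hr using a fluorescent FRET substrate incubated 2 hr at room temperature.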
Progesterone receptor (Homo sapiens), sequence (P06401 whole entry, looked up): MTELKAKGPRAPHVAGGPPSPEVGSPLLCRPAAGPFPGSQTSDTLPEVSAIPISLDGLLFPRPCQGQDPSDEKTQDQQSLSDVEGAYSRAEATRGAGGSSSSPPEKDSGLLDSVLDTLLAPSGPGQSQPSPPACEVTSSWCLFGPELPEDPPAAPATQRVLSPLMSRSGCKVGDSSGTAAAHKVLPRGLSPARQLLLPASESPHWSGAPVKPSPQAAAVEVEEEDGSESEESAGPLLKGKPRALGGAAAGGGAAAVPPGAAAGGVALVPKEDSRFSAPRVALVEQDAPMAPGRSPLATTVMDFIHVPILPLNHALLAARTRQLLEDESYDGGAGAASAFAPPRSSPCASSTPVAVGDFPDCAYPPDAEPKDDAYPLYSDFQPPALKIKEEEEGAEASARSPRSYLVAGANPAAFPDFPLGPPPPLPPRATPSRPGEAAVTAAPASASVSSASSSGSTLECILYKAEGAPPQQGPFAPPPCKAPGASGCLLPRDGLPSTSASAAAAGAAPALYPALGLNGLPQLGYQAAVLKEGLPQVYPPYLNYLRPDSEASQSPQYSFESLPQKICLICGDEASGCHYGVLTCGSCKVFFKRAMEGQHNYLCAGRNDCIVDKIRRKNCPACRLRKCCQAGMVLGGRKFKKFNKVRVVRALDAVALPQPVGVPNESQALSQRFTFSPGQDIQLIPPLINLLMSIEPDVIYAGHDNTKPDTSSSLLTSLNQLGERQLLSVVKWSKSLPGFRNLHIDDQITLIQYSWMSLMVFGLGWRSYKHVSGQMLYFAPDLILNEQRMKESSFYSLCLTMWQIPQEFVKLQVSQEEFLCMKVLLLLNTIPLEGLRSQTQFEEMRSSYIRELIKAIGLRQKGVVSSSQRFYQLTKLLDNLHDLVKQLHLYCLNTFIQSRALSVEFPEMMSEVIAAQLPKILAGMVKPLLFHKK

The target in test [20] is Thyrotropin-releasing hormone receptor (Homo sapiens) (UniProt P34981). The experiment in a line: qHTS assay to identify small molecule antagonists of the thyrotropin-releasing hormone receptor (TRHR) signaling pathway (AID 1346877; active means well fitted inhibition curve with a large enough effect in the repeat runs, not every such curve was filed as active; further: series mostly up to about 51 µM). A digest of the protocol:
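Following an 18 h incubation at 37 °C and a 2 h calcium dye load, TRHR-HEK293 cells were exposed to compound (5 min, room temperature) and challenged with TRH, 1 nM final.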

Where “and” joins values, the source holds several entries; their conditions need not be identical. Equal entries are not always repeated. Results filed as inconclusive are left out. The source holds several records for some structures; these can differ, active in one and inactive in another. Calls of active or inactive are those of the source. Unless noted, the call rests on the fitted dose curve; in most records, active means well fitted curve in the direction sought with a large enough effect in the repeat runs; inconclusive means weak or mixed curves; inactive means no such curve, though single readings can be large; an effect the other way counts as inactive or inconclusive.

Estrogen receptor (Homo sapiens), sequence (P03372 whole entry, looked up): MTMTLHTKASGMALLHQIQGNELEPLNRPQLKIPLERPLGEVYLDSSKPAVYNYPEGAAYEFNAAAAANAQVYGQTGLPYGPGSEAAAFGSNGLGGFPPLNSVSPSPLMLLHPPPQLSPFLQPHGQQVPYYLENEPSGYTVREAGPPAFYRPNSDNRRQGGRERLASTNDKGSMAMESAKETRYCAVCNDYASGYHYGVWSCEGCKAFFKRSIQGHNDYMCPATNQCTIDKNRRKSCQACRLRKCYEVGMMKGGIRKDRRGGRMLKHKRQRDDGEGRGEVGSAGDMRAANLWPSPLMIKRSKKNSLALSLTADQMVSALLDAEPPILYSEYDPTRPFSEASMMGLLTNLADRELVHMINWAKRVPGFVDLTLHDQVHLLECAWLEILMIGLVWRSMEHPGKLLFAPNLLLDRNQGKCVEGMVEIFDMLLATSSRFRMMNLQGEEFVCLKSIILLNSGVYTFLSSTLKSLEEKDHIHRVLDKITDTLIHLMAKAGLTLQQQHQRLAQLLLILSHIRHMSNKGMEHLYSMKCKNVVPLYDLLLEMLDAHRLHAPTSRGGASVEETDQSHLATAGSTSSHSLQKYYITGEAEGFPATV
Androgen receptor (Homo sapiens), sequence (P10275 whole entry, looked up): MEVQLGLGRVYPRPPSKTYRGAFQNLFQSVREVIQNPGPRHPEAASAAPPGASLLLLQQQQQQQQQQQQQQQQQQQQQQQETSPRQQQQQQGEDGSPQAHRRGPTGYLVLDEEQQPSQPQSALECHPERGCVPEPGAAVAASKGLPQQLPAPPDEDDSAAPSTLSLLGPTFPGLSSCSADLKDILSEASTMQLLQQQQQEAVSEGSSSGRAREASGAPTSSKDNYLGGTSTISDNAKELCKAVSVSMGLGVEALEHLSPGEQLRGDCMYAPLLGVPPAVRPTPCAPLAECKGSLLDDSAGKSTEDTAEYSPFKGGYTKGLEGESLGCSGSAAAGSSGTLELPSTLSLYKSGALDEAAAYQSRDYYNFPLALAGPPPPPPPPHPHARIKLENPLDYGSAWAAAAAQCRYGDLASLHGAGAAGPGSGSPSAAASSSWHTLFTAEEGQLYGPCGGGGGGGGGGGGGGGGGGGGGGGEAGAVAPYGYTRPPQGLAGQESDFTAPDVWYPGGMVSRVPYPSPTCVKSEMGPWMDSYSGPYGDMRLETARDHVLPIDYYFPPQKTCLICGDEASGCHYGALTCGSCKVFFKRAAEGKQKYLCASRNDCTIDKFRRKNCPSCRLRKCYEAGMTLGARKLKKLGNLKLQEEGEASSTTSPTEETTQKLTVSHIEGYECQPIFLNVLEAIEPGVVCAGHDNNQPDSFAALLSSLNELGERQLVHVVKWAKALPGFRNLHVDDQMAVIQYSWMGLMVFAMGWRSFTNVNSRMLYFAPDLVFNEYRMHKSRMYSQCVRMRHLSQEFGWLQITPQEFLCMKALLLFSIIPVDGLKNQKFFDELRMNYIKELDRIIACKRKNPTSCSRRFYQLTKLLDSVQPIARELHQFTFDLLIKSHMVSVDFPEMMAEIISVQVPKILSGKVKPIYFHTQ
Thyrotropin receptor (Homo sapiens), sequence (P16473 whole entry, looked up): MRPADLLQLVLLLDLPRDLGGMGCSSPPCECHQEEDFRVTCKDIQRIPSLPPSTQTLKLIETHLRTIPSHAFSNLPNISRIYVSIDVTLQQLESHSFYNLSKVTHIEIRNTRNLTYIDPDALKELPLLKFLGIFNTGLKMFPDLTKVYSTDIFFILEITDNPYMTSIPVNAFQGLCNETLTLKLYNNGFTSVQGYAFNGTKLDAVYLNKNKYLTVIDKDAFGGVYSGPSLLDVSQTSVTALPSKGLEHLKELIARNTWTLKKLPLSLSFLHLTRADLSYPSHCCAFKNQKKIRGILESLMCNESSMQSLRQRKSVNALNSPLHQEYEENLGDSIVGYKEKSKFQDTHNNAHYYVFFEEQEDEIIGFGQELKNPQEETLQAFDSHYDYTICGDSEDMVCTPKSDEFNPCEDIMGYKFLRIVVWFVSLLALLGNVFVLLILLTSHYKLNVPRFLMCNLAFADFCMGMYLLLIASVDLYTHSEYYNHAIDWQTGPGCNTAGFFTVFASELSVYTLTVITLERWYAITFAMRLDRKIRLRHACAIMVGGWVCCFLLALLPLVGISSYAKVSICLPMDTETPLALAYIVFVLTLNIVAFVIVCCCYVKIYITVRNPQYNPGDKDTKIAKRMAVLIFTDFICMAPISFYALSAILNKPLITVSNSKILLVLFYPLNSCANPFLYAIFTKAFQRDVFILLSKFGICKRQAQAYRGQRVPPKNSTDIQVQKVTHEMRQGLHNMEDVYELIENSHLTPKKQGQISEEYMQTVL
Thyrotropin-releasing hormone receptor (Homo sapiens), sequence (P34981 whole entry, looked up): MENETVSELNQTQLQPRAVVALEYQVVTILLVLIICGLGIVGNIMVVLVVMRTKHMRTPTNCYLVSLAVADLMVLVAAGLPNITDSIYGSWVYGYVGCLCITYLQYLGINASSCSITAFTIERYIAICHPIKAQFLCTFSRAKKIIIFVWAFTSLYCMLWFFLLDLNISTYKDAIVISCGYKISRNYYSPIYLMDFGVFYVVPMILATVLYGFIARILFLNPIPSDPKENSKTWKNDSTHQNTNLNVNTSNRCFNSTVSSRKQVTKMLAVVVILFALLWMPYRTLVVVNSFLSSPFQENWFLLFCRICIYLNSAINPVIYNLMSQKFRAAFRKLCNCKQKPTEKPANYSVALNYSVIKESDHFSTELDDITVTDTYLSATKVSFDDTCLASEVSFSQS

As for `CCOC(=O)c1ccc(N)cc1`, the compound was classed as inactive in test [1], in test [7], in test [8], in [9], in test [12] and in test [13]. The result in test [14], in test [15] and in [16] was inactive. Further, the Potency entry in test [2], in test [3], in [4], in test [5], in test [6] and in [10] was “inactive” in each case. In addition, the Potency result in test [11] is “inactive”.

Turning to `CCCCCC(=O)O`, the result in test [1], in [7], in [8], in [9], in [12] and in test [13] was inactive. For the same compound, the result in test [14], in [15], in test [16] and in test [20] was inactive. Besides, the Potency result in test [2], in [3], in test [4], in test [6], in [17] and in [18] was “inactive” in each case. Further, the Potency entry in test [10], in test [11] and in test [19] was “inactive” throughout.

As to `C[C@]12CCC(=O)C=C1CC[C@@H]1[C@@H]2[C@@H](O)C[C@@]2(C)[C@H]1CC[C@]2(O)C(=O)CO`, the call in [1], in test [7], in test [9], in test [12], in [13] and in test [14] was inactive. Besides, the compound was classed as inactive in test [15], in test [16] and in test [20]. Further, the Potency result in [2], in test [3], in [4], in test [6] and in test [10] was “inactive” in each case. Further, the Potency in [17] was 246 nM (active) and 150 nM (active); in [11] it was 30.9 µM (active).

For `CN(C)c1ccc(O)c2c1C[C@H]1C[C@H]3[C@H](N(C)C)C(=O)C(C(N)=O)=C(O)[C@@]3(O)C(=O)C1=C2O`, the outcome in test [1], in [7], in test [8], in [9], in test [12] and in test [13] was inactive. The compound was called inactive in [14], in test [15], in test [16] and in test [20]. Moreover, the Potency result in test [2], in [3], in test [4], in [5], in [10] and in test [11] was “inactive” each time. Besides, the Potency result in test [19] was “inactive”. The Potency in test [6] was 86.3 µM (active) and inactive; in [18] it was “inactive and 2.66 µM (active)”.

For the compound `CC(=O)c1ccc(O)cc1`, the result in test [1], in test [7], in test [8], in test [9], in test [12] and in test [13] was inactive. Besides, the compound was classed as inactive in test [14], in test [15], in test [16] and in [20]. Moreover, the Potency entry in test [2], in test [4], in [5], in test [6], in [18] and in test [10] was “inactive” in each case. For the same compound, the Potency entry in test [11] and in test [19] was “inactive” each time.

Regarding `CC(C)(Oc1ccc(CCNC(=O)c2ccc(Cl)cc2)cc1)C(=O)O`, the result in test [1], in [7], in test [9], in test [12], in [13] and in test [14] was inactive. For the same compound, the compound was called inactive in [15], in test [16] and in test [20]. Besides, the Potency entry in test [2], in [6], in test [18], in test [10], in test [11] and in test [19] was “inactive” throughout.

On to `COC(=O)CCCC(=O)OC`, for which the compound was classed as inactive in [1], in test [7], in test [8], in [9], in test [12] and in test [13]. For the same compound, the compound was called inactive in [14], in [15] and in test [16]. Besides, the Potency entry in [2], in [5], in test [6], in test [10], in test [11] and in test [19] was “inactive” in each case.

On to `CC(O)CC(C)(C)O` (stereo unspecified), for which the result in [1], in test [7], in [12], in test [13], in test [14] and in test [15] was inactive. Besides, the result in [16] and in test [20] was inactive. Besides, the Potency entry in [2], in [6], in test [10], in test [11] and in [19] was “inactive” throughout.

Take `CCCCCCC=O`: the result in test [1], in test [7], in test [9], in test [12], in test [13] and in test [14] was inactive. The result in test [15], in [16] and in test [20] was inactive. Also, the Potency result in [2], in [6], in test [18], in [10], in test [11] and in test [19] was “inactive” in each case.

Values taken from PubChem BioAssay (Tox21).
